# According to paper PMC5540273 (PLoS ONE, 2017):
# “And” between values parts separate entries of the source, which are not always exact repeats. Equal entries are not always repeated. Where two headings read alike, the source gives them in different places.
# Key:
# [1] = test system: DDR2; conditions: concentration: 1 μM, replicates: in singlicate, n = 1
# [2] = test system: T1, DLK; conditions: concentration: 1 μM, replicates: in singlicate, n = 1
# T1 construct: gene MAP3K12
# [3] = test system: T2, DMPK2; conditions: concentration: 1 μM, replicates: in singlicate, n = 1
# T2 construct: gene CDC42BPG
# [4] = test system: DMPK; conditions: concentration: 1 μM, replicates: in singlicate; n = 1
# [5] = test system: T3, DRAK1; conditions: concentration: 1 μM, replicates: in singlicate; n = 1
# T3 construct: gene STK17A
# [6] = test system: T4, DRAK2; conditions: concentration: 1 μM, replicates: in singlicate, n = 1
# T4 construct: gene STK17B
# [7] = test system: DYRK1A; conditions: concentration: 1 μM, replicates: in singlicate; n = 1
# [8] = test system: DYRK1B; conditions: concentration: 1 μM, replicates: in singlicate, n = 1
# [9] = test system: DYRK2; conditions: concentration: 1 μM, replicates: in singlicate; n = 1
# [10] = test system: EGFR; conditions: concentration: 1 μM, replicates: in singlicate, n = 1
# 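Further: KINOMEscan kinase panel screen.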
Compound,%Inh [1] [%],%Inh [2] [%],%Inh [3] [%],%Inh [4] [%],%Inh [5] [%],%Inh [6] [%],%Inh [7] [%],%Inh [8] [%],%Inh [9] [%],%Inh [10] [%],%Inh ([1]; 1 µM),%Inh ([2]; 1 µM),%Inh ([3]; 1 µM),%Inh ([6]; 1 µM),%Inh ([8]; 1 µM),%Inh ([10]; 1 µM)
CCC(CC)(CC)n1cnc2c(N)ncnc21 [SKF-97620],24,0,0,7,7,25,0,0,20,0,–,–,–,–,–,–
Clc1cccc(-c2nc(Nc3ccncc3)c3ccccc3n2)c1 [GW873004],32,0,84,4,0,10,12,57,7,10,–,–,–,–,–,–
Nc1nc(-c2ccc3c(N)n[nH]c3c2)cc(N2CCCCC2)n1 [GSK2228768],0,0,0,0,93.1,11,18,0,58,3,–,–,–,–,–,–
Cc1cccc(-c2nc(Nc3ccc4[nH]nnc4c3)c3ccccc3n2)n1 [GW867587],37,0,0,0,0,0,0,0,26,0,–,–,–,–,–,–
Cc1ccc(O)cc1Nc1cc(C(F)(F)F)nc2ccc(-c3ccncc3)cc12 [GW630823],0,0,4,0,21,11,0,7,0,15,–,–,–,–,–,–
Oc1ccc2ncnc(Nc3ccc(OCc4ccccc4)cc3)c2c1 [GI262866],7,11,0,0,0,0,16,0,18,100,–,–,–,–,–,–
Nc1n[nH]c2nnc(-c3ccccc3)cc12 [SB-517389],7,0,0,0,0,0,72,92.4,57,34,–,–,–,–,–,–
COc1ccc(Nc2nccc(N3CCC(NC(=O)Nc4ccc5c(c4)OCO5)C3)n2)cc1 (stereo not shown) [GSK1379745],21,35,20,0,0,0,8,5,7,25,–,–,–,–,–,–
c1ccc(-c2ccc3c(-c4ccnc(Nc5ccc6c(c5)OCCO6)n4)cnn3n2)cc1 [GW818941],26,0,0,20,15,0,8,16,0,14,–,–,–,–,–,–
COc1cc2c(Nc3cccc(NC(=O)c4ccccc4)c3)ncnc2cc1OCCCN1CCOCC1 [GSK223810],16,13,0,0,11,0,0,15,33,87,–,–,–,–,–,–
COC(=O)c1cccc(NC(=O)NCCNc2ccnc(Nc3ccc(F)cc3)n2)c1 [GSK1379883],17,31,8,0,0,0,0,14,5,3,–,–,–,–,–,–
COc1ccc(NC(=O)Nc2ccc(C)c(-c3ccc(C(=O)Nc4ccncc4)cc3)c2)cc1 [GSK1398475],44,0,6,0,5,8,2,0,6,33,–,–,–,–,–,–
CC(C)(C)OC(=O)NC1CCCN(c2cc(-c3ccc4c(N)n[nH]c4c3)nc(N)n2)C1 (stereo not shown) [GSK2286096],0,2,0,0,96.3,0,14,100,80,27,–,–,–,–,–,–
NC(=O)c1sc(-n2cnc3ccccc32)cc1OCc1ccccc1F [GSK1024306],25,38,0,0,4,0,4,0,17,84,–,–,–,–,–,–
O=C(CCO)NCCn1ccc2ncnc(Nc3ccc(Oc4cccc(C(F)(F)F)c4)c(Cl)c3)c21,0,0,0,0,0,0,0,12,0,100,–,–,–,–,–,–
CCc1nc(-c2cccc(N(C)S(=O)(=O)c3ccccc3)c2)c(-c2ccnc(Nc3ccc(N4CCN(C(C)=O)CC4)nc3)n2)s1 [GSK1645895],5,0,22,0,3,0,0,0,29,79,–,–,–,–,–,–

Compound,%Inh [1] [%],%Inh [2] [%],%Inh [3] [%],%Inh [4] [%],%Inh [5] [%],%Inh [6] [%],%Inh [7] [%],%Inh [8] [%],%Inh [9] [%],%Inh [10] [%],%Inh ([1]; 1 µM),%Inh ([2]; 1 µM),%Inh ([3]; 1 µM),%Inh ([6]; 1 µM),%Inh ([8]; 1 µM),%Inh ([10]; 1 µM)
FC(F)(F)c1cc(Nc2nccc(-c3c(-c4ccc(Cl)cc4)nn4ncccc34)n2)ccc1Cl [GW829351],30,0,19,0,0,0,0,0,0,24,–,–,–,–,–,–
Fc1ccc(-c2ncn(CCCNCc3ccccc3)c2-c2ccncc2)cc1,3,0,55,3,0,0,22,22,10,17,–,–,–,–,–,–
N#Cc1ccc(Oc2ccc(Nc3ncnc4cc[nH]c34)cc2Cl)cc1,0,0,4,0,32,1,1,15,0,96.7,–,–,–,–,–,–
Clc1ccc(-c2cc(-c3c[nH]nc3-c3ccccn3)ccn2)cc1 [GW681251],7,92.9,0,0,0,0,11,0,0,24,–,–,–,–,–,–
CC(=O)Nc1n[nH]c2ncc(-c3ccccc3)cc12 [SB-548492],11,0,0,0,20,0,32,0,24,3,–,–,–,–,–,–
COc1ccc(-c2oc3ncnc(N)c3c2-c2ccc(OC)cc2)cc1 [SB-589132],70,52,2,0,4,0,15,0,18,0,–,–,–,–,–,–
Cl.c1ccc(Cn2ncc3cc(Nc4ncnc5ccccc45)ccc32)cc1 [GW273749],0,12,61,0,79,0,16,8,16,100,–,–,–,–,–,–
O=C(Nc1n[nH]c2nc(-c3ccco3)c(Br)cc12)c1ccc(CN2CCCC2)cc1.O=C(O)[C@H](O)[C@@H](O)C(=O)O [SB-742352],0,0,0,0,42,20,0,0,14,8,–,–,–,–,–,–
COc1ccc(-c2nc3n(c2-c2ccncc2)CCC3)cc1 [SKF-104493],–,–,–,0,0,–,0,–,0,–,31% and 51%,0% and 20%,0% and 15%,2% and 0%,0% and 5%,0% and 15%
O=C(Nc1ccccc1F)NC1CCN(c2ccnc(Nc3ccc(F)cc3)n2)C1 (stereo not shown) [GSK1379722],11,23,1,0,0,0,19,22,0,0,–,–,–,–,–,–
CNc1nccc(-c2c(-c3ccc(F)cc3)ncn2C2CCN(C)CC2)n1 [SB-222903],58,0,21,1,0,0,0,0,0,8,–,–,–,–,–,–
O=C(c1ccc(-c2cc(-c3c[nH]nc3-c3ccccn3)ccn2)cc1)N1CCCC1 [GW792479],24,0,0,0,0,10,0,0,0,27,–,–,–,–,–,–
Nc1nc(-c2cccnc2)c(-c2ccnc3ccccc23)s1 [GW684083],43,60,0,0,32,0,20,0,9,0,–,–,–,–,–,–
Cl.Cl.c1ccc(-c2cc3ccncc3cc2OC2CCNCC2)cc1 [GSK1122999],0,31,18,0,21,0,13,15,21,23,–,–,–,–,–,–
OCCOCCn1ccc2ncnc(Nc3ccc(Oc4cccc(Cl)c4)c(Cl)c3)c21,0,0,0,0,0,0,0,0,0,100,–,–,–,–,–,–
